According to PubChem BioAssay AID750 (Sanford-Burnham Center for Chemical Genomics, 2007):
The whole screen tested about 86,000 compounds, of which about 140 (0.16%) were called active. What follows is part of a selection rich in actives, with near analogues and random picks from the rest. Unmarked numbers belong to inactive results.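 The calls were made as follows: active = activation factor of at least 2 for MT1-MMP transcription at 10 µM; inactive = the rest.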

Assay: MT1-MMP promoter reporter activation – cell-based, luciferase luminescence, primary screen (AID 750)
Conditions: HT1080 MT1-MMP promoter luciferase reporter, overnight, at 10 µM, active compounds read high

Compound | activation factor
Cc1ccc(S(=O)(=O)NCCN2CCOCC2)cc1C | 1.1
Cc1noc(NS(=O)(=O)c2ccc(N/C=C/C(=O)c3ccccc3)cc2)c1C | 1.3
COc1ccc(C2C(C(C)=O)=C(O)C(=O)N2Cc2cccnc2)cc1 (centres undefined) | 1.2
O=C(NC(=O)c1ccccc1)NC(=O)c1ccccc1 | 1
Cc1ccc(C(=O)N2CCCC2)c(F)c1F | 1.2
CCOC(=O)c1c(C)nc2c(c1C)c(=O)oc1ccccc12 | 1.1
CN(C)c1nc(N)nc(CSc2ccccn2)n1 | 1.1
Cc1ccc(S(=O)(=O)c2c(COC(=O)c3cccc(Cl)c3)c(-c3ccccc3)nn2C)cc1 | 1.1
COc1ccc(C)cc1NC(=O)CCS(=O)(=O)c1cccc2nonc12 | 1
CCn1nc(C)c(NC(=O)/C=C/c2ccc(OC)c(COc3ccc(Br)cc3)c2)c1C | 0.9
COc1ccc(/C=N/Nc2nc3ccccc3o2)cc1OC | 1.7
O=C(CN1CCN(C(=O)c2ccco2)CC1)Nc1ccc2c(c1)OCO2 | 1.4
O=c1[nH]c(SCc2ccccc2)nnc1-c1ccccc1 | 1.1
CC(N=Cc1nc(-c2ccccc2)oc1O)c1ccccc1 (centres undefined) | 1.2
O=C(CC12CC3CC(CC(C3)C1)C2)Nc1ccc2c(c1)COC2=O | 1
O=C(CN(c1ccccc1)S(=O)(=O)c1ccc(Cl)cc1)Nc1ccccc1C(=O)N1CCCC1 | 0.9
CC1CC(C)CN(CC(=O)N2c3ccccc3CCc3ccccc32)C1 (centres undefined) | 1.1
Cc1cnc(NC(=O)CSc2nnc(C)s2)s1 | 1
O=C(NCc1ccc2c(c1)OCO2)C12CC3CC(CC(C3)C1)C2 | 1
CCN(CC)C(=O)CSc1nc2ccccc2n1CC(=O)N1CCN(c2ccccc2OC)CC1 | 1.1
CCS(=O)(=O)Nc1ccc(C2=NN(S(=O)(=O)c3ccc(F)cc3)C(c3ccco3)C2)cc1 (centres undefined) | 1.1
CC(C)OC(=O)CN1C(=O)C(=O)c2ccccc21 | 1.3
O=C(O)c1cc2ccccc2c(=O)s1 | 1.1
COc1ccc(NC(=O)CCN2CCCC2)c(OC)c1 | 1.2
O=C(CN1C(=O)C2C3C=CC(C3)C2C1=O)Nc1nc(-c2ccccn2)cs1 (centres undefined) | 1.2

Compound | activation factor
CNC(=S)N1N=C(c2ccccc2)CC1c1ccc(Br)cc1 (centres undefined) | 1.3
c1ccc(C(c2ccccc2)N2CCN(Cc3nnnn3C3CCCCC3)CC2)cc1 | 2 (active)
CC(C)NC(=O)CSc1nnc(COc2ccccc2Cl)o1 | 1.1
COc1ccccc1NC(=O)CSc1nnc(C)n1CC1CCCO1 (centres undefined) | 1.1
O=C(NCCCN1CCCCC1)c1ccc2c(c1)NC(=O)C(N1CCOCC1)S2 (centres undefined) | 1.1
COc1ccc(C2=Nc3cc(C)ccc3OC2)cc1 | 0.9
Cc1ccc(-n2cc3ccc([N+](=O)[O-])cc3n2)cc1 | 0.9
c1ccc2[nH]c(NCCN3CCOCC3)nc2c1 | 1.1
O=C(CCn1c(SCC(=O)c2ccccc2)nc2ccccc2c1=O)NCc1ccc(F)cc1 | 1.1
CCCCNC(=O)C1CCCN(S(=O)(=O)c2ccc(S(=O)(=O)NCC(C)C)cc2)C1 (centres undefined) | 1.2
O=C(CSC1=Nc2ccccc2C2=NC(CC(=O)NCc3ccco3)C(=O)N12)NCc1ccco1 (centres undefined) | 1.1
CC1=NN(/C(=N\c2nnc(C)s2)Nc2ccccc2)[C@H](c2ccc(C)cc2)S1 | 1.1
CC(C)CCSc1ncnc2c1oc1nc3c(cc12)COC(C)(C)C3 | 1.1
CCOC(=O)CN1C(=O)C(=O)c2cc(C)ccc21 | 1.1
CCCCCOC(=O)c1ccc(N2C(=O)C3C4C=CC(C4)C3C2=O)cc1 (centres undefined) | 1.2
CCOc1ccc(C(=O)NC(C(=O)NCc2ccccn2)C(C)C)cc1 (centres undefined) | 1.3
O=C(NCCN1CCN(Cc2ccccc2)CC1)c1cc2c(=O)[nH]c3ccccc3c2s1 | 1
Cc1ccc(C2(C(F)(F)F)N=C3Sc4cc(C)cc(C)c4N3C(=O)N2)cc1 (centres undefined) | 1.1
Cn1c(=N)n(CC(O)c2ccccc2)c2ccccc21 (centres undefined) | 1.5
COc1ccccc1CCNC(=O)c1cnccn1 | 1.2
CCc1ccc(CNC(=O)C2CCCN(c3nc4ccccc4o3)C2)cc1 (centres undefined) | 1.1
COc1ccc(CN(C(=O)CSc2nnc(-c3ccc(OC)c(OC)c3)o2)c2ccc(F)cc2)cc1 | 1.2
Cc1nn(C)cc1CNC(=O)Nc1ccc(Cl)cc1 | 1.7
Cc1cc2nc(SCCN3CCOCC3)[nH]c2cc1C | 2 (active)
